# Data published in PubChem BioAssay (Tox21).
# Values joined by “and” are separate entries in the source; they are usually repeats but may differ in a detail not shown here. Equal entries are not always repeated. Results filed as inconclusive are left out. Where a call stands in place of a potency, no number is given. Some compounds were tested as several samples or in several runs, with calls that do not always agree. Active and inactive are the calls of the source. Unless noted, the call rests on the fitted dose curve.
# Columns and labels:
# [1] = Nuclear factor erythroid 2-related factor 2/antioxidant responsive element (Nrf2/ARE) small molecule agonists: qHTS cell viability counter screen in human keratinocytes (AID 1919968; active means well fitted curve in the direction sought with a large enough effect in the repeat runs; an effect the other way counts as inactive or inconclusive; further: nearly all actives have a fitted effect of over 55% in size)
# Procedure, shortened: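 Viability counter-screen: KeratinoSens reporter cells, DMSO-delivered compounds, 23 h at 37 C, CellTiter-Fluor fluorescence.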
# [2] = Nuclear factor erythroid 2-related factor 2/antioxidant responsive element (Nrf2/ARE) small molecule agonists: luciferase reporter gene qHTS assay in human keratinocytes (AID 1919969); further: nearly all actives have a fitted effect of over 35% in size; further: potency means the concentration at half of the fitted maximal effect
# [3] = target: Gonadotropin-releasing hormone receptor (Homo sapiens) (UniProt P30968); test: Human gonadotropin-releasing hormone receptor (GnRHR) small molecule agonists, calcium flux assay in GnRHR-HEK293 cells (AID 1920063); further: nearly all actives have a fitted effect of over 35% in size
# Procedure, shortened: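 Tox21-format agonist screen using human GnRHR-expressing HEK293 cells and a fluorescent calcium dye; kinetic 3-min fluorescence reading after compound addition, 15-point concentration series run in triplicate.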
# [4] = target: KiSS-1 receptor (Homo sapiens) (UniProt Q969F8); test: Human kisspeptin (KISS1R) small molecule agonists, calcium flux assay in KISS1R-HEK293 cells (AID 1920064; active means well fitted curve in the direction sought with a large enough effect in the repeat runs; an effect the other way counts as inactive or inconclusive)
# Procedure, shortened: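 Intracellular calcium mobilization in KISS1R-HEK293 cells was recorded by fluorescence (Ex/Em 480/540) for 3 min following compound addition to cells pre-loaded 1 h with calcium dye.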
# [5] = G protein-coupled receptor (GPCR) small molecule agonists, calcium flux assay: HEK293 wild type cell line counter screen (AID 1920065)
# Procedure, shortened: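 In this agonist-mode screen, ATP is the positive control and DMSO the vehicle. Cells grow 18 h before a 1 h dye incubation at 37 C; signal is taken at Ex/Em 480/540 over 3 min.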
# [6] = p53 small molecule agonists, cell-based qHTS assay with human liver microsomes (AID 1963577);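 further: p53 response element beta-lactamase reporter cells with liver microsomes plus NADPH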
# Procedure, shortened: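 In this qHTS, p53 response-element beta-lactamase cells receive test compound together with a microsome/NADPH activating system (0.5 mg/mL final each) and are incubated 16 h at 37 C before LiveBLAzer fluorescence detection.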
# [7] = p53 small molecule agonists, cell-based qHTS assay with rat liver microsomes (AID 1963578)
# Procedure, shortened: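 Agonist mode in p53RE-bla reporter cells, with compounds co-incubated 16 h at 37 C alongside 0.5 mg/mL rat liver microsomes and 0.5 mg/mL NADPH (final), followed by a 2 h LiveBLAzer detection step.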
# [8] = p53 small molecule agonists, cell-based qHTS assay with human liver microsomes: qHTS cell viability counter screen (AID 1963579); further: nearly all actives have a fitted effect of over 45% in size
# Procedure, shortened: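 Metabolically activated exposure: compounds, human liver microsomes and NADPH (0.5 mg/mL final apiece) were added to p53RE-bla cells seeded 5 h earlier, left 16 h at 37 C, and then assessed for viability by CellTiter-Glo luminescence.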
# [9] = p53 small molecule agonists, cell-based qHTS assay with rat liver microsomes: qHTS cell viability counter screen (AID 1963580); further: nearly all actives have a fitted effect of over 45% in size
# Procedure, shortened: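 Viability is assessed in parallel with the p53 reporter read: HCT-116 p53RE-bla cells receive compounds plus rat microsomes and NADPH (0.5 mg/mL final apiece), incubate 16 h at 37 C, and then CellTiter-Glo luminescence is recorded.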
# [10] = p53 small molecule agonists, cell-based qHTS assay: qHTS cell viability counter screen (AID 1963581); further: nearly all actives have a fitted effect of over 45% in size
# Procedure, shortened: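 Compounds are pinned onto HCT-116 p53RE-bla cells and left 16 h at 37 C. Following the reporter FRET read, ATP is quantified by CellTiter-Glo luminescence after 30 min at room temperature.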
# [11] = p53 small molecule agonists, cell-based qHTS assay (AID 1963582; active means well fitted activation curve with a large enough effect in the signal ratio in the repeat runs, not every such curve was filed as active; the % refers to the signal ratio)
# Procedure, shortened: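 Agonist activity was scored from beta-lactamase FRET fluorescence in p53RE-bla cells treated 16 h at 37 C with compounds in DMSO, substrate incubation being 2 h at room temperature.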
# [12] = target: 5-hydroxytryptamine receptor 2A (Homo sapiens) (UniProt P28223); test: 5-hydroxytryptamine receptor 2A (HTR2A) small molecule antagonists, cell-based qHTS assay (AID 1963586); further: nearly all actives have a fitted effect of over 45% in size; further: potency means the concentration at half of the fitted maximal effect
# Procedure, shortened: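 Antagonist-mode intracellular calcium assay: DOI (4 nM) added after 5 min compound pre-incubation at room temperature to dye-loaded HTR2A-CHO cells. Fluorescence followed for 3 min, sampled every second.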
# [13] = target: 5-hydroxytryptamine receptor 2A (Homo sapiens) (UniProt P28223); test: 5-hydroxytryptamine receptor 2A (HTR2A) small molecule agonists, cell-based qHTS assay (AID 1963587); further: nearly all actives have a fitted effect of over 30% in size; further: potency means the concentration at half of the fitted maximal effect
# Procedure, shortened: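 CHO cells stably expressing human HTR2A, plated 18 h, loaded with calcium dye 1 h at 37 C. Agonist mode: compounds added and intracellular calcium fluorescence recorded kinetically for 2 min at 1 sec intervals.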
# [14] = target: Muscarinic acetylcholine receptor M1 (Homo sapiens) (UniProt P11229); test: Cholinergic receptor muscarinic 1 (CHRM1) small molecule antagonists, cell-based qHTS assay (AID 1963588); further: nearly all actives have a fitted effect of over 40% in size
# Procedure, shortened: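 CHRM1-CHO calcium-flux assay, antagonist mode. Cells were seeded 18 h, dye-loaded 1 h at 37 C and given compound for 5 min at RT, then acetylcholine was added at 50nM. FDSS fluorescence was read 3 min; 15 concentrations, three runs.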
# [15] = cAMP Responsive Elements (CRE) small molecule agonists, cell-based qHTS assay (AID 1963590)
# Procedure, shortened: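 FRET-based beta-lactamase readout (LiveBLAzer B/G, 2 h RT) quantified CRE activation in HEK 293T CRE-bla cells after 3 h treatment with DMSO-dissolved compounds.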
# [16] = cAMP Responsive Elements (CRE) small molecule antagonists, cell-based qHTS assay (AID 1963591; active means well fitted inhibition curve with a large enough effect in the signal ratio in the repeat runs, not every such curve was filed as active; the % refers to the signal ratio)
# Procedure, shortened: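 qHTS in CRE-bla HEK 293T cells: compound in DMSO, then 0.25 uM NKH477 (final), 3 h at 37 °C/5% CO2; beta-lactamase FRET read-out after 2 h substrate incubation.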
# [17] = target: Muscarinic acetylcholine receptor M1 (Homo sapiens) (UniProt P11229); test: Cholinergic receptor muscarinic 1 (CHRM1) small molecule agonists, cell-based qHTS assay (AID 1963589); further: nearly all actives have a fitted effect of over 35% in size
# Procedure, shortened: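 Stable CHRM1-CHO cells (human receptor) were incubated 18 h, dye-loaded for 1 h at 37 C and exposed to test compounds for agonist activity, with calcium-dependent fluorescence followed kinetically.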
# [18] = target: Beta-2 adrenergic receptor (Homo sapiens) (UniProt P07550); test: Adrenergic beta2 receptor (ADRB2) small molecule antagonists, cell-based qHTS assay (AID 1963592); further: series mostly up to about 92 µM; nearly all actives have a fitted effect of over 50% in size
# Procedure, shortened: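 Cells (CHO, stable ADRB2 overexpression) incubated 18-20hr at 37C; compounds added from DMSO; agonist mix (1nM isoproterenol, 100uM IBMX, 25uM Ro-20-1724) added; 0.5hr RT; d2-cAMP and anti-cAMP-cryptate added; 1hr RT; 665/615 nm read.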
# [19] = target: D(2) dopamine receptor (Homo sapiens) (UniProt P14416); test: Dopamine D2 receptor (DRD2) small molecule agonists, cell-based qHTS assay (AID 1963594); further: nearly all actives have a fitted effect of over 35% in size
# Procedure, shortened: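 HEK293 cells stably expressing human DRD2, pre-treated with PDE inhibitor Ro20-1724 (0.1 mM final) and compound 10 min at room temperature, then stimulated with NKH477 (200nM […]) for 30 min. cAMP read by HTRF (665/620 nm).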
# [20] = target: D(2) dopamine receptor (Homo sapiens) (UniProt P14416); test: Dopamine D2 receptor (DRD2) small molecule antagonists, cell-based qHTS assay (AID 1963595; active means well fitted inhibition curve with a large enough effect in the signal ratio in the repeat runs, with a control signal flat; the % refers to the signal ratio)
# Procedure, shortened: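 In this cell-based antagonist screen, compounds act for 10 min at room temperature before a 30 min challenge with 12 nM quinpirole and 200 nM NKH477. cAMP is quantified by HTRF competition in DRD2-HEK293 cells containing 0.1 mM Ro20-1724.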
# Sequence of 5-hydroxytryptamine receptor 2A (Homo sapiens) (P28223 whole entry, looked up): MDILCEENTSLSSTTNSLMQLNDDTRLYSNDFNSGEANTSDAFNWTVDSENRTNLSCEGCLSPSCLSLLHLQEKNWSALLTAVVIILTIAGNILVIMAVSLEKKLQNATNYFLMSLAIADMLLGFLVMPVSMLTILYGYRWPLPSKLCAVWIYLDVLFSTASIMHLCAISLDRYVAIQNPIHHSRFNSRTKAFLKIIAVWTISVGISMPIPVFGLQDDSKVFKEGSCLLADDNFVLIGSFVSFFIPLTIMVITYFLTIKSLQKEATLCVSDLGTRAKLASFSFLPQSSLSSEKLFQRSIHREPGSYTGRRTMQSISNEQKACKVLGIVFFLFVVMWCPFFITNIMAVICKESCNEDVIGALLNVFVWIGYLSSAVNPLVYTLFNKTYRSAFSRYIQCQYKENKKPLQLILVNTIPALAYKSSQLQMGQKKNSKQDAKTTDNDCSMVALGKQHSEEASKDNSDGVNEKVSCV
# Sequence of Gonadotropin-releasing hormone receptor (Homo sapiens) (P30968 whole entry, looked up): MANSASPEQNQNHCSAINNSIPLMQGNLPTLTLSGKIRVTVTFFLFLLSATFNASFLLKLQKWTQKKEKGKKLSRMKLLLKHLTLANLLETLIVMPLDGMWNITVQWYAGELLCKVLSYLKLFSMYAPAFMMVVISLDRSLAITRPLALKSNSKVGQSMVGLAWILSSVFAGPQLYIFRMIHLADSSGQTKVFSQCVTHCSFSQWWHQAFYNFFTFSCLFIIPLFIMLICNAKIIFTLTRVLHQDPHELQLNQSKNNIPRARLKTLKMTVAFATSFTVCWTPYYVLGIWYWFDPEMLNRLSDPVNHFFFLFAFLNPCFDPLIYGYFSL
# Sequence of KiSS-1 receptor (Homo sapiens) (Q969F8 whole entry, looked up): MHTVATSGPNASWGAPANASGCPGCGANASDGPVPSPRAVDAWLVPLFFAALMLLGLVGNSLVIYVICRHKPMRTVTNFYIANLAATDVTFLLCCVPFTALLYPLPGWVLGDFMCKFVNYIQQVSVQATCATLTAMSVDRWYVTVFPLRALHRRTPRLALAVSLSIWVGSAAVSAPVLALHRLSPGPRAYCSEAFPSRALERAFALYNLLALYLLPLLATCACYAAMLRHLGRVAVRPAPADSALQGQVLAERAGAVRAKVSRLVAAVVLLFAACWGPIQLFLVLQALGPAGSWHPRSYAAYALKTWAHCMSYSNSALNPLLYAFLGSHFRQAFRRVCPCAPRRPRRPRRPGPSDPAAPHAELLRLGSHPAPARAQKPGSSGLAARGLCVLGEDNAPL
# Sequence of Beta-2 adrenergic receptor (Homo sapiens) (P07550 whole entry, looked up): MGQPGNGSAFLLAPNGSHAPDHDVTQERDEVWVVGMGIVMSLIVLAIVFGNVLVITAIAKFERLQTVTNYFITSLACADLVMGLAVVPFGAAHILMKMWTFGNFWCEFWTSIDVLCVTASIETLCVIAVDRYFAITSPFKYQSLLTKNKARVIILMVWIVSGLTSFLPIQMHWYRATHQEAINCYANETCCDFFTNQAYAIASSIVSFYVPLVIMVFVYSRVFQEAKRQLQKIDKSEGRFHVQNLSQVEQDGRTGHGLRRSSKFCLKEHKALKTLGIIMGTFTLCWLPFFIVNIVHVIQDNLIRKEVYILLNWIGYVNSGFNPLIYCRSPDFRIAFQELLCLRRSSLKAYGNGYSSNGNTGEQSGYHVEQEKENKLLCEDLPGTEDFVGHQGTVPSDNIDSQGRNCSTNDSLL
# Sequence of D(2) dopamine receptor (Homo sapiens) (P14416 whole entry, looked up): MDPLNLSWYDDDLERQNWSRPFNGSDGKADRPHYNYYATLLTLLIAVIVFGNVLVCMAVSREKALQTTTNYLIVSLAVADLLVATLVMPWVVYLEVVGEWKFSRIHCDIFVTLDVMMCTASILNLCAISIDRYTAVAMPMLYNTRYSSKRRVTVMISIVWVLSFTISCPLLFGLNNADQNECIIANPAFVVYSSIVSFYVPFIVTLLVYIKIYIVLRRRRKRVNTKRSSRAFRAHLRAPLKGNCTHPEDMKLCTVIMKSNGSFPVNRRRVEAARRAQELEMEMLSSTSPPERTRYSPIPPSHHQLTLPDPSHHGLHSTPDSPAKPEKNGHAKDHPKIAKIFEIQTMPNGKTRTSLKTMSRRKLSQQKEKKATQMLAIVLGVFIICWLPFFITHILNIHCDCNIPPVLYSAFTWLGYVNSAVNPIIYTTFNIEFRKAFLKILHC
# Sequence of Muscarinic acetylcholine receptor M1 (Homo sapiens) (P11229 whole entry, looked up): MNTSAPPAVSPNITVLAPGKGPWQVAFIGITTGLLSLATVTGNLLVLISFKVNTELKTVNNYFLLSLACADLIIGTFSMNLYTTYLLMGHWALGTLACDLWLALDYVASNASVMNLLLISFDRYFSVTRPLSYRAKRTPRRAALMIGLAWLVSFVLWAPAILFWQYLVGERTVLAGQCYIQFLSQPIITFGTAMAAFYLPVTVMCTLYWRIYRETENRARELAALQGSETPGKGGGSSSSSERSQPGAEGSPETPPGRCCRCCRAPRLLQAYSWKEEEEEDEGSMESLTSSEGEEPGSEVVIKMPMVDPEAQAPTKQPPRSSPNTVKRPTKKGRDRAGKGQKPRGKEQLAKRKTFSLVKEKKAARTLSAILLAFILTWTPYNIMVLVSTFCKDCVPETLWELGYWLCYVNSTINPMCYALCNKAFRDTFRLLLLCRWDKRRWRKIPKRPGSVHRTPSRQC
smiles,measurement,setting,value
Nc1ccc(Nc2ccccc2)cc1,Potency,[1],inactive
same,Potency,[2],53.9 µM (active) and inactive and 30.6 µM (active)
same,Potency,[3],inactive
same,Potency,[4],inactive
same,Potency,[5],inactive
same,Potency,[6],inactive
same,Potency,[7],inactive
same,Potency,[8],inactive
same,Potency,[9],inactive
same,Potency,[10],inactive
same,Potency,[11],inactive
same,Potency,[12],inactive and 3.75 µM (active)
same,Potency,[13],7.68 µM (active) and 24.6 µM (active) and 3.89 µM (active)
same,Potency,[14],inactive
same,Potency,[15],inactive
same,Potency,[16],inactive
[Na+],Potency,[1],inactive
same,Potency,[2],inactive
same,Potency,[3],inactive
same,Potency,[4],inactive
same,Potency,[5],inactive
same,Potency,[6],inactive
same,Potency,[7],inactive
same,Potency,[8],inactive
same,Potency,[9],inactive
same,Potency,[10],inactive
same,Potency,[11],inactive
same,Potency,[12],inactive
same,Potency,[13],inactive
same,Potency,[17],inactive
same,Potency,[15],inactive
same,Potency,[16],inactive
same,Potency,[18],inactive
same,Potency,[19],inactive
same,Potency,[20],inactive
CCC[C@H](N[C@@H](C)C(=O)N1[C@H](C(=O)O)C[C@@H]2CCCC[C@@H]21)C(=O)OCC,Potency,[1],inactive
same,Potency,[2],inactive
same,Potency,[3],inactive
same,Potency,[4],inactive
same,Potency,[5],inactive
same,Potency,[6],inactive
same,Potency,[7],inactive
same,"activity change, negative = cytotoxicity",[8],-3.18% [at 13.5 µM] (inactive)
same,Potency,[9],inactive
same,Potency,[10],inactive
same,Potency,[11],inactive
same,Potency,[12],inactive
same,Potency,[13],inactive
same,Potency,[14],inactive
same,Potency,[15],inactive
same,Potency,[16],inactive
same,Potency,[20],inactive
CCCCNC(=O)NS(=O)(=O)c1ccc(C)cc1,Potency,[1],inactive
same,Potency,[2],inactive
same,Potency,[3],inactive
same,Potency,[4],inactive
same,Potency,[5],inactive
same,Potency,[6],inactive
same,Potency,[7],inactive
same,Potency,[8],inactive
same,Potency,[9],inactive
same,Potency,[10],inactive
same,Potency,[11],inactive
same,Potency,[12],inactive
same,Potency,[14],inactive
same,Potency,[17],inactive
same,Potency,[15],inactive
same,Potency,[16],inactive
same,Potency,[18],inactive
same,Potency,[19],inactive
same,Potency,[20],inactive
C=C(C)CC(C)(C)C,Potency,[1],inactive
same,Potency,[2],inactive
same,Potency,[3],inactive
same,Potency,[4],inactive
same,Potency,[5],inactive
same,Potency,[6],inactive
same,Potency,[7],inactive
same,Potency,[8],inactive
same,Potency,[9],inactive
same,Potency,[10],inactive
same,Potency,[11],inactive
same,Potency,[12],inactive
same,Potency,[13],inactive
same,Potency,[14],inactive
same,Potency,[17],inactive
same,Potency,[15],inactive
same,Potency,[18],inactive
same,Potency,[19],inactive
same,Potency,[20],inactive
CC(O)CC(C)(C)O (stereo unspecified),Potency,[1],inactive
same,Potency,[2],inactive
same,Potency,[3],inactive
same,Potency,[4],inactive
same,Potency,[5],inactive
same,Potency,[6],inactive
same,Potency,[7],inactive
same,Potency,[8],inactive
same,Potency,[9],inactive
same,Potency,[10],inactive
same,Potency,[11],inactive
same,Potency,[12],inactive
same,Potency,[14],inactive
same,Potency,[17],inactive
same,Potency,[15],inactive
same,Potency,[18],inactive
same,Potency,[19],inactive
same,Potency,[20],inactive
CCCCCCCCCCCC(=O)OC,Potency,[1],inactive
same,Potency,[2],inactive
same,Potency,[3],inactive
same,Potency,[4],inactive
same,Potency,[5],inactive
same,Potency,[6],inactive
same,Potency,[7],inactive
same,Potency,[8],inactive
same,Potency,[9],inactive
same,Potency,[10],inactive
same,Potency,[11],inactive
same,Potency,[12],inactive
same,Potency,[13],inactive
same,Potency,[14],inactive
same,Potency,[17],inactive
same,Potency,[15],inactive
same,Potency,[18],inactive
same,Potency,[19],inactive
same,Potency,[20],inactive
COc1ccc(C(=O)c2ccccc2)c(O)c1,Potency,[1],inactive
same,Potency,[2],inactive and 54.5 µM (active)
same,Potency,[3],inactive
same,Potency,[4],inactive
same,Potency,[5],inactive
same,Potency,[6],inactive
same,Potency,[7],inactive
same,Potency,[8],inactive
same,Potency,[9],inactive
same,Potency,[10],inactive
same,Potency,[11],inactive
same,Potency,[12],inactive
same,Potency,[13],inactive
same,Potency,[14],inactive
same,Potency,[17],inactive
same,Potency,[16],inactive
same,Potency,[18],inactive
same,Potency,[19],inactive
same,Potency,[20],inactive
